The supplement of paper PMC10849652
Of roughly 7,900 targets only a part is listed; those with a hit were picked by preference. About 0.6% of all pairs of compound and target were hits. Values without a mark were called inactive.

Tests used:
Assay in all cases: log2 fold change, soluble protein after heating vs DMSO (PISA); higher = thermal stabilisation; K562 cells, 10 uM, 30 min; active = over 0.2 and 3.5 SD of the protein, either way, in both replicates (recomputed)
[1] = compound: COC1=CC=C(C=C1)CN2C=CC3=C2C=C(C=C3)C(=O)NO
Summary of the method: (§1)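 Soluble protein was defined as the supernatant after 21,000xg for 90 min. It came from K562 cells at 2×10^6 cells/mL given 10 μM compound for 30 min, heated in aliquots for 3 min across 48°C-58°C, pooled, and extracted in PBS with 0.5% NP-40 at 4°C, and was quantified by TMTpro 16plex LC-MS/MS with equalised channel sums. Thermal stability against control samples, from duplicates, is reported as log2 fold change.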

zotarolimus = compound: CO[C@H]1C[C@@H]2CC[C@@H](C)[C@@](O)(O2)C(=O)C(=O)N2CCCC[C@H]2C(=O)O[C@H]([C@H](C)C[C@@H]2CC[C@H](n3cnnn3)[C@H](OC)C2)CC(=O)[C@H](C)/C=C(\C)[C@@H](O)[C@@H](OC)C(=O)[C@H](C)C[C@H](C)/C=C/C=C/C=C/1C [zotarolimus]
Summary of the method: as §1

idasanutlin = compound: COc1cc(C(=O)O)ccc1NC(=O)[C@@H]1N[C@@H](CC(C)(C)C)[C@](C#N)(c2ccc(Cl)cc2F)[C@H]1c1cccc(Cl)c1F [idasanutlin]
Summary of the method: as §1

alisertib = compound: COc1cc(Nc2ncc3c(n2)-c2ccc(Cl)cc2C(c2c(F)cccc2OC)=NC3)ccc1C(=O)O [alisertib]
Summary of the method: as §1

[2] = compound: COc1cc2nc(-c3cc(F)ccc3O)nc(N[C@@H]3CNC[C@H]3C(C)(C)O)c2cc1OC
Summary of the method: as §1

[3] = compound: COc1cccc2cc(-c3nc([C@H]4CC[C@H](C(=O)O)CC4)n4ncnc(N)c34)[nH]c12
Summary of the method: as §1

lapatinib = compound: CS(=O)(=O)CCNCc1ccc(-c2ccc3ncnc(Nc4ccc(OCc5cccc(F)c5)c(Cl)c4)c3c2)o1 [lapatinib]
Summary of the method: as §1

pictilisib = compound: CS(=O)(=O)N1CCN(Cc2cc3nc(-c4cccc5[nH]ncc45)nc(N4CCOCC4)c3s2)CC1 [pictilisib]
Summary of the method: as §1

filanesib = compound: CON(C)C(=O)N1N=C(c2cc(F)ccc2F)S[C@@]1(CCCN)c1ccccc1 [filanesib]
Summary of the method: as §1

gefitinib = compound: COc1cc2ncnc(Nc3ccc(F)c(Cl)c3)c2cc1OCCCN1CCOCC1 [gefitinib]
Summary of the method: as §1

UniProt P53367, sequence (P53367 whole entry, looked up): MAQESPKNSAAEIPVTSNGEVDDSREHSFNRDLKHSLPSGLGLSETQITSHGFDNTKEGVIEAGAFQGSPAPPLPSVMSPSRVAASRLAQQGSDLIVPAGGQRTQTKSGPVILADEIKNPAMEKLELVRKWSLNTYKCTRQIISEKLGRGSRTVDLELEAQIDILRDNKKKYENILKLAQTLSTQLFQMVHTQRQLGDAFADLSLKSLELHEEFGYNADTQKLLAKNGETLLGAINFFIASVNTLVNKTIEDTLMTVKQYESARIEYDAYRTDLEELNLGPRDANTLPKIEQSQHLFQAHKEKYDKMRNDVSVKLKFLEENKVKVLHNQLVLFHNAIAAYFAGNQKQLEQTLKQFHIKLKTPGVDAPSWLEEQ
UniProt P98171, sequence (P98171 whole entry, looked up): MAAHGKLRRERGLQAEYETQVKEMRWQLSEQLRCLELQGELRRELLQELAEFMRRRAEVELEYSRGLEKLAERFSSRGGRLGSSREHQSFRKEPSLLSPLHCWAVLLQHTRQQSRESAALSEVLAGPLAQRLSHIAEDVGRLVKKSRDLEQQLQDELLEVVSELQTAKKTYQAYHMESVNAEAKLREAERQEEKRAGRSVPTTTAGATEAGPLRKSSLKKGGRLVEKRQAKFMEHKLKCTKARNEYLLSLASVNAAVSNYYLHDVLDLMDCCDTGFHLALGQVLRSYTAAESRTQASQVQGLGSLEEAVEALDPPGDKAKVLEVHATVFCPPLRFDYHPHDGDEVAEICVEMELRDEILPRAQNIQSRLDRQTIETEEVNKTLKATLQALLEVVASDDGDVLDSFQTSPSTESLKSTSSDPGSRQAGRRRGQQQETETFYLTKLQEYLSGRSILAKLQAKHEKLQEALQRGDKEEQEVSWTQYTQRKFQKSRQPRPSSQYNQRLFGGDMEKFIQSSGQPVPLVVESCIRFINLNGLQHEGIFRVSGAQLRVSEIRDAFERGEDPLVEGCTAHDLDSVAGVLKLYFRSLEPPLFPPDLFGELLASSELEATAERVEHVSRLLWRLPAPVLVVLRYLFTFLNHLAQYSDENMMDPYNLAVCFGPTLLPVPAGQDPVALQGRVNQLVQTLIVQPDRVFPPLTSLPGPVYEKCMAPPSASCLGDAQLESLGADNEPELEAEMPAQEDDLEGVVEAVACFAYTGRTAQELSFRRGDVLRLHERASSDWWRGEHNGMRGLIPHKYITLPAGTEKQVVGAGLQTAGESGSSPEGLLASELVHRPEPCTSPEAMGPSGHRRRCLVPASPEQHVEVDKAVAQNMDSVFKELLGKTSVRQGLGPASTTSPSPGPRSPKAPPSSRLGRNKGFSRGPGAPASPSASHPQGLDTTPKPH
UniProt Q562R1, sequence (Q562R1 whole entry, looked up): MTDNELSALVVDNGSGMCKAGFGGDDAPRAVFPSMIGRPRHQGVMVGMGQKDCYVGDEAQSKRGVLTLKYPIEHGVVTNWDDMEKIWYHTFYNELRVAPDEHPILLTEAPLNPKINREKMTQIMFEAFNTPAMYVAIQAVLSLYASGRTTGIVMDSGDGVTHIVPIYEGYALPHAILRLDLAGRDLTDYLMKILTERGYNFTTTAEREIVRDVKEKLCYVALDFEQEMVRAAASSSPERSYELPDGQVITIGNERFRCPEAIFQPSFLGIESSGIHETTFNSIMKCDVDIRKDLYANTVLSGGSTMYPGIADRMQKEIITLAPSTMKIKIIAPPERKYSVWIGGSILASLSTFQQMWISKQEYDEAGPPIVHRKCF
UniProt P35611, sequence (P35611 whole entry, looked up): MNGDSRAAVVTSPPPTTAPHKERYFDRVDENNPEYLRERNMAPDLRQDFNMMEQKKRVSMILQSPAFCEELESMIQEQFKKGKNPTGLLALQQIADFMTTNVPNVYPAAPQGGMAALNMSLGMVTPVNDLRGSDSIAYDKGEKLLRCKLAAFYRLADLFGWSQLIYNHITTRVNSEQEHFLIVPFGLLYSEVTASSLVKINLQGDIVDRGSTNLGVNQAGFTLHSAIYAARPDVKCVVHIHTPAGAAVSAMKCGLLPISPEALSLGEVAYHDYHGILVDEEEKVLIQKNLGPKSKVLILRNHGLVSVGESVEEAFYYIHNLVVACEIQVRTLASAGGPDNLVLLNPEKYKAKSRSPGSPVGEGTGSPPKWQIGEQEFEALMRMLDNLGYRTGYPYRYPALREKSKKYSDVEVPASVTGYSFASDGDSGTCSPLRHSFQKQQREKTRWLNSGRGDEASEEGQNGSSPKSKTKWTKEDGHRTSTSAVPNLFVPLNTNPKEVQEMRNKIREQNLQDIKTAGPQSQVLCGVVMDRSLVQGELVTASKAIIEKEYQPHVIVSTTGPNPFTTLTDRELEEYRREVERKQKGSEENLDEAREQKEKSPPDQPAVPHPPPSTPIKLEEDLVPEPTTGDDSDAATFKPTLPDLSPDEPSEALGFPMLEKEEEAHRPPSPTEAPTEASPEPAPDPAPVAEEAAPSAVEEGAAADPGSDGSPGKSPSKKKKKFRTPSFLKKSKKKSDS
UniProt Q9BTE6, sequence (Q9BTE6 whole entry, looked up): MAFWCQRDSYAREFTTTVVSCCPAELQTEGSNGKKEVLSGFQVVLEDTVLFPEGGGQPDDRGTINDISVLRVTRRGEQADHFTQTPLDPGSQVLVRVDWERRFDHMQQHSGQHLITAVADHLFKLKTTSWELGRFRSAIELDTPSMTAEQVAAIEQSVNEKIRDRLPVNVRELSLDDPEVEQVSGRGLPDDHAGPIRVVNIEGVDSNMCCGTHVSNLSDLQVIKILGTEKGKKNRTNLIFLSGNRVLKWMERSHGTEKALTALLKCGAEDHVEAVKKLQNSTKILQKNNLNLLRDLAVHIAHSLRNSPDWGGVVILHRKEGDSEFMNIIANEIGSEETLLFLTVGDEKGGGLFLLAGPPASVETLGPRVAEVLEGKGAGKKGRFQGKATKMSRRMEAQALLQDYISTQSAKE
UniProt P40617, sequence (P40617 whole entry, looked up): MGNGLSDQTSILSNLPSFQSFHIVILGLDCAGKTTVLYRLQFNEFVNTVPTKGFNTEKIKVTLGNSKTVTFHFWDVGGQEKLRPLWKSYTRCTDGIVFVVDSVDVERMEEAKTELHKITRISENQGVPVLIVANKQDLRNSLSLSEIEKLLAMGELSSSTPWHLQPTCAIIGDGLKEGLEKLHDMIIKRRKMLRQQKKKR
UniProt Q9H7T9, sequence (Q9H7T9 whole entry, looked up): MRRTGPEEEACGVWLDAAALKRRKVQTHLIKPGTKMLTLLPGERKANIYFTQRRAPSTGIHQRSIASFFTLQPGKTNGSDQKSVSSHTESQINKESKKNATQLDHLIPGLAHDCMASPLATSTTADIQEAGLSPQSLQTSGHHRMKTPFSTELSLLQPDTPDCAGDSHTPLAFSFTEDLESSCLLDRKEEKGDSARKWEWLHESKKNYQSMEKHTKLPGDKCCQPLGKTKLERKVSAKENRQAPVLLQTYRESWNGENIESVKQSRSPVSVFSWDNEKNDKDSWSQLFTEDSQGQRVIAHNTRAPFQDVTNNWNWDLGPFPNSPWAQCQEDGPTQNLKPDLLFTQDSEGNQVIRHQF
UniProt Q14CW9, sequence (Q14CW9 whole entry, looked up): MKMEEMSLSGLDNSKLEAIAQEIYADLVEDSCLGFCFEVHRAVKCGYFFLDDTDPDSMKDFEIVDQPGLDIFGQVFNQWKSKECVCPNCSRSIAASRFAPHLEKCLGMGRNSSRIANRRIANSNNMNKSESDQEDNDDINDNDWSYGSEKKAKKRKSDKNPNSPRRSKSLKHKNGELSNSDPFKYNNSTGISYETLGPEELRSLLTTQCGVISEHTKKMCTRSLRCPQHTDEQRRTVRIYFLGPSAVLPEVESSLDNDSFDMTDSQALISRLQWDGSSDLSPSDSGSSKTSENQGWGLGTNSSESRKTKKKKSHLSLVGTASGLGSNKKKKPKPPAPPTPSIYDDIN
UniProt P54922, sequence (P54922 whole entry, looked up): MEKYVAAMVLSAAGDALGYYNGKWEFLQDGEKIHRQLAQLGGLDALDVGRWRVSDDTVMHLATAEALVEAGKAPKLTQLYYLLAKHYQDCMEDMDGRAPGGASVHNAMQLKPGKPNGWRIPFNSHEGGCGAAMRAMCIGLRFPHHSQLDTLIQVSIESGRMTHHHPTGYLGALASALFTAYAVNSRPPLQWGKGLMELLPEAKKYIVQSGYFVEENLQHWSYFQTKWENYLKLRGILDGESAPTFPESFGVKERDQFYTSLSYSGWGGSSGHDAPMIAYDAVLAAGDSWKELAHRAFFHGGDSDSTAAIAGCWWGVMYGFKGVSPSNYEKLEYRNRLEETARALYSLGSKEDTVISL
UniProt Q9HCU9, sequence (Q9HCU9 whole entry, looked up): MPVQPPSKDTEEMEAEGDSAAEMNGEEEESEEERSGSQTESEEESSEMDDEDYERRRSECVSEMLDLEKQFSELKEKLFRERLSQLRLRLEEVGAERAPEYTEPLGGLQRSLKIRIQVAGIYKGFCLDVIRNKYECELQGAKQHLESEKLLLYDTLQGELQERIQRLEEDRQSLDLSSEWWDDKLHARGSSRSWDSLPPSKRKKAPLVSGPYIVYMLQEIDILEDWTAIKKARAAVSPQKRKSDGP
UniProt Q9NWX5, sequence (Q9NWX5 whole entry, looked up): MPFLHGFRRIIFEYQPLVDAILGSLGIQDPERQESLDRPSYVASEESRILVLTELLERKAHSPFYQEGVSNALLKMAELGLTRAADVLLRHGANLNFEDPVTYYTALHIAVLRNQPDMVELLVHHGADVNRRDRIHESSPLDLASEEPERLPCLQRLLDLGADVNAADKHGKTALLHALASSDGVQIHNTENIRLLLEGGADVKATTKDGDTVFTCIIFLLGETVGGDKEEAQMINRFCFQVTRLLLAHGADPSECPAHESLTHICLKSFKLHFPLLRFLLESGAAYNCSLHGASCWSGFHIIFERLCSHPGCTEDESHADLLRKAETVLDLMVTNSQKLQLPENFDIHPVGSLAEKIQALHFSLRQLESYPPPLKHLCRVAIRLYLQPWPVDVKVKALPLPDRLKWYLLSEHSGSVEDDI
UniProt P55008, sequence (P55008 whole entry, looked up): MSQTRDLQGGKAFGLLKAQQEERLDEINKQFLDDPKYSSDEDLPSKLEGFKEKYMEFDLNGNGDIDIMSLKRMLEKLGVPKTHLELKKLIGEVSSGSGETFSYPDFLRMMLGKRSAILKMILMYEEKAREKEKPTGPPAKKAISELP

| Target | log2 fold change [1] | log2 fold change (zotarolimus) | log2 fold change (idasanutlin) | log2 fold change (alisertib) | log2 fold change [2] | log2 fold change [3] | log2 fold change (lapatinib) | log2 fold change (pictilisib) | log2 fold change (filanesib) | log2 fold change (gefitinib) |
| --- | --- | --- | --- | --- | --- | --- | --- | --- | --- | --- |
| AUH (UniProt Q13825) | -0.107 | 0.009 | -0.074 | 0.175 | -0.036 | 0.034 | 0.056 | -0.071 | – | – |
| ALDH2 isoform 2 (UniProt P05091) | – | – | 0 | – | 0.166 | – | -0.266 | -0.035 | 0.013 | – |
| ARHGAP25 isoform 4 (UniProt P42331) | – | -0.077 | -0.123 | -0.068 | – | -0.11 | – | 0.085 | – | 0.08 |
| AKNA (UniProt Q7Z591) | – | 0.01 | – | – | 0.205 | – | -0.059 | – | 0.04 | – |
| ACTBL2 (UniProt Q562R1) | – | – | 0.533 | 0.521 | -0.085 | -0.105 | -0.079 | -0.541 | 0.171 | 0.348 |
| ARMC8 isoform 6 (UniProt Q8IUR7) | – | – | 0.072 | – | – | – | – | – | – | 0.072 |
| ACVR1 (UniProt Q04771) | – | -0.371 | -0.156 | -0.096 | 0.133 | -0.13 | -0.004 | 0.248 | -0.022 | – |
| ABHD11 (UniProt Q8NFV4) | -0.076 | 0.049 | -0.058 | -0.002 | 0.061 | 0.076 | -0.037 | 0.024 | – | -0.013 |
| ACSL6 isoform 1 (UniProt Q9UKU0) | – | – | – | -0.013 | – | 0.123 | – | 0.051 | -0.054 | 0.103 |
| ASS1 (UniProt P00966) | – | 0.012 | -0.085 | 0.254 | 0.047 | 0.056 | -0.012 | 0.018 | -0.101 | -0.005 |
| AZI2 (UniProt Q9H6S1) | – | – | – | – | – | – | – | – | 0.006 | 0.227 |
| BAP18 isoform 3 (UniProt Q8IXM2) | – | – | – | -0.033 | – | 0.12 | – | -0.093 | – | – |
| BRAF, A0A2R8Y8E0 | -0.008 | – | 0.221 | -0.054 | – | -0.326 | – | – | – | -0.027 |
| ATXN3 isoform 1 (UniProt P54252) | 0.023 | -0.051 | -0.114 | -0.004 | 0.106 | 0.297 | -0.031 | -0.036 | – | -0.192 |
| AIF1 (UniProt P55008) | – | – | 0.052 | – | 0.083 | – | 0.053 | – | 0.038 | – |
| BTBD6 (UniProt Q96KE9) | – | 0.062 | 0.053 | -0.058 | 0.194 | -0.186 | -0.072 | 0.143 | -0.019 | 0.03 |
| ARFIP1 isoform 2 (UniProt P53367) | -0.225 | – | – | -0.17 | -0.013 | -0.068 | 0.05 | -0.154 | -0.082 | -0.067 |

| Target | log2 fold change [1] | log2 fold change (zotarolimus) | log2 fold change (idasanutlin) | log2 fold change (alisertib) | log2 fold change [2] | log2 fold change [3] | log2 fold change (lapatinib) | log2 fold change (pictilisib) | log2 fold change (filanesib) | log2 fold change (gefitinib) |
| --- | --- | --- | --- | --- | --- | --- | --- | --- | --- | --- |
| ADPRH (UniProt P54922) | 0.098 | – | – | -0.099 | 0.135 | -0.033 | 0.05 | -0.107 | -0.088 | 0.013 |
| ARHGAP4 isoform 2 (UniProt P98171) | – | -0.012 | 0.104 | 0.166 | 0.067 | 0.028 | 0.051 | – | 0.027 | -0.211 |
| ALDH9A1 (UniProt P49189) | – | -0.164 | -0.073 | -0.091 | 0.038 | 0.081 | -0.037 | -0.124 | -0.149 | 0.039 |
| BAIAP2 isoform 4 (UniProt Q9UQB8) | – | -0.184 | – | – | – | – | – | – | 0.302 | – |
| AMD1 (UniProt P17707) | -0.009 | – | -0.193 | -0.023 | 0.024 | 0.058 | -0.034 | 0.043 | -0.128 | 0.041 |
| ALG14 (UniProt Q96F25) | -0.2 | -0.109 | -0.091 | 0.112 | -0.19 | 0.077 | 0.168 | -0.467 | – | 0.074 |
| ATF1 (UniProt P18846) | – | -0.51 (active) | -0.082 | -0.101 | -0.071 | 0.006 | -0.011 | -0.039 | 0.097 | 0.052 |
| AUNIP isoform 2 (UniProt Q9H7T9) | – | -0.044 | 0.142 | – | -0.229 | – | 0.099 | – | 0.125 | – |
| ASB6 (UniProt Q9NWX5) | 0.298 | – | -0.029 | -0.214 | -0.083 | 0 | -0.055 | 0.157 | 0.008 | -0.034 |
| AARSD1 (UniProt Q9BTE6) | -0.659 | 0.055 | -0.071 | 0.08 | 0.036 | -0.016 | 0.069 | – | – | 0.157 |
| ARRDC1 (UniProt Q8N5I2) | – | 0.182 | – | 0.152 | -0.098 | 0 | 0.01 | -0.092 | 0.013 | -0.009 |
| ATXN7L3 isoform 2 (UniProt Q14CW9) | -0.158 | – | 0.193 | -0.191 | – | 0.035 | – | – | -0.02 | 0.052 |
| BRMS1 (UniProt Q9HCU9) | – | – | 0.066 | -0.074 | – | 0.007 | – | 0.042 | – | – |
| BSCL2 isoform 4 (UniProt Q96G97) | – | 0.076 | -0.132 | -0.037 | -0.248 | 0.069 | 0.048 | 0.126 | – | 0.021 |
| ADD1 isoform 4 (UniProt P35611) | -0.054 | -0.065 | – | – | – | – | – | -0.068 | – | – |
| ACTR3B (UniProt Q9P1U1) | 0.407 (active) | – | – | – | 0.022 | – | -0.056 | -0.021 | – | -0.213 |
| ARL4A (UniProt P40617) | – | – | 0.056 | 0.042 | – | 0.094 | – | – | – | – |
